Rows were chosen to be rich in hits. Some 2.4% of all compounds tested hit in one or more screens of this group.
ClpP mod = qHTS Assay for Activators of ClpP. ATP-dependent Clp protease proteolytic subunit (Bacillus subtilis (strain 168)), P80244. purified B. subtilis ClpP, FRET peptide cleavage, 20 min. Potency, µM (titrated, usually from 57.5 µM), for inactives: top-dose activity change, negative = active. 340,000 tested, 1.9% active. AID 651965, 2013; active means well fitted falling curve with a large enough effect; inconclusive means small, poorly fitted or top-dose-only effect; inactive means no such curve, though single readings can be large or run the other way; further: the source files actives as falling curves though it sought activators and does not explain the sign; nearly all actives have a fitted effect of over 65% in size
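FRET quenching reversal measured ClpP activation: 10 microg/mL B. subtilis ClpP at pH 8 with the FRET-FV decapeptide, read at 430 nm after 320 nm excitation. The 20-min minus 0-min signal was scaled between DMSO/no-enzyme wells and ADEP (5.8 microM final).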
TDP1 block = inhibitors of human tyrosyl-DNA phosphodiesterase TDP1 | Q9NUW8 | recombinant TDP1, AlphaScreen DNA substrate cleavage | Potency, µM (titrated, usually from 130 µM), without a hit: at the top dose activity change, negative = inhibition, usual class: inhibitors | 350,000 tested, 0.28% active; active means well fitted curve in the direction sought with a large enough effect; inconclusive means small, poorly fitted or top-dose-only effect, or another doubt; inactive means no such curve, though single readings can be large; an effect the other way counts as inactive or inconclusive; further: on the % scale 0 is the no-effect control and ±100 the full control effect; nearly all actives have a fitted effect of over 40% in size
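Compounds were preincubated with Tdp1 (1 nM final) for 15 min at room temperature before substrate (15 nM final) started a 5 min reaction; beads (10 ug/ml final) were then added for 10 min before AlphaScreen detection.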
Rango-impB inh = Rango-importin beta binding inhibition | Potency, µM (highest dose often 92.2 µM), for inactives: at the highest dose inhibition of complex formation | Rango CFP/YFP FRET sensor + importin beta, 45 min | Q14974 | 340,000 tested, 0.031% active;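 further: 0% = DMSO wells and 100% = buffer wells lacking importin beta; nearly all actives have a fitted effect of over 15% in size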
Target sequence (Q14974 whole entry, looked up): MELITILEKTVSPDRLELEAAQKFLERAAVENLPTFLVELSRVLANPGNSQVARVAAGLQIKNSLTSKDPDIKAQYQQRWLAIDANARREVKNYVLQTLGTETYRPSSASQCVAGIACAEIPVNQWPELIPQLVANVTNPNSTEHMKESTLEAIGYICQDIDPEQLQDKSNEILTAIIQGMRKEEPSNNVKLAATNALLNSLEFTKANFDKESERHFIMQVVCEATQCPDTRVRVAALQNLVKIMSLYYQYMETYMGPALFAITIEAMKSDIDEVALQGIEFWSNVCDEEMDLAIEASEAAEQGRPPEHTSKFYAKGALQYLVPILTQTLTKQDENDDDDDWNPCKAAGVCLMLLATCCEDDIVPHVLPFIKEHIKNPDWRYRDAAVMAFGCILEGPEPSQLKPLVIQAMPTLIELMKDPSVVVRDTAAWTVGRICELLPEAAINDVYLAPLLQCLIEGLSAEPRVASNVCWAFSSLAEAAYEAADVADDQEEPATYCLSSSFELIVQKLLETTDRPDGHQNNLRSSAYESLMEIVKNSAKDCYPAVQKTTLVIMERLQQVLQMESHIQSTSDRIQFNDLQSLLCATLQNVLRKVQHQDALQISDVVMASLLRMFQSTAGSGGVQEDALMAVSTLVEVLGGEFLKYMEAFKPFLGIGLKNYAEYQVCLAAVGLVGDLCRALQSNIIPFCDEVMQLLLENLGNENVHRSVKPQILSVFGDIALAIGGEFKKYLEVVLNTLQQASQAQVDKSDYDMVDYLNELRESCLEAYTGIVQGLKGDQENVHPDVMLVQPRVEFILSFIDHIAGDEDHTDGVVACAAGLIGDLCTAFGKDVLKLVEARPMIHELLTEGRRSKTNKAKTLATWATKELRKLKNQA
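FRET biosensor Rango (snurportin 1 IBB between N-terminal EYFP and C-terminal Cerulean), 50 nM in PBS/1 mM DTT/0.02% Tween-20/0.1% BSA, preincubated 5 min RT with compound; 0.125 microM importin beta added, 45 min RT, CFP/YFP FRET ratio read.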
PTAP TSG101 blk = blocks PTAP/TSG101 interaction to inhibit HIV-1 budding. Q99816. 340,000 tested, under 10 active. Potency, µM (titrated, usually from 115 µM), for the others: at the top dose activity change, negative = inhibition, usual class: inhibitors. Fluorescence polarization, FITC-PTAP peptide / Tsg101 binding; active means well fitted inhibition curve with a large enough effect in the main read-out, with a control signal flat, not every such curve was filed as active; inconclusive means small, poorly fitted or top-dose-only effect, or effect the other way, or a change in a side signal; inactive means no such curve, though single readings can be large or run the other way; further: % of control where 0% means no effect
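Steps: Tsg101 binding domain dispensed (10 uM final), compounds pinned in DMSO, FITC-labeled PTAP-motif peptide added (50 nM final); after 20 min binding at room temperature, polarization measured.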
Rango dissoc inh = prevents RanGTP from dissociating the Rango-importin beta complex; O95149+P62826; Biochemical FRET Rango-importin beta, RanGTP-induced dissociation; Potency, µM (series often up to 46.1 µM), without a hit: top-dose activity change, negative = inhibition; 340,000 tested, 0.071% active; AID 540253; further: % of control where 0% means no effect; nearly all actives have a fitted effect of over 45% in size
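Quantitative HTS using a FRET biosensor: 0.1 uM Rango, 0.25 uM importin beta, 0.6 uM Ran, 2 mM GTP, 0.2 uM RCC1 final, PBS with DTT, Tween-20 and BSA. Post-read taken 45 min after Ran addition.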
ALOX12 inh = ALOX12 (human) lipoxygenase inhibition; 580,000 tested, 1.1% active; AID 1671190; P18054; purified 12hLO, xylenol orange hydroperoxide absorbance; Potency, µM (series often up to 108 µM), for the others: at the top dose activity change, negative = inhibition, usual class: inhibitors; active means well fitted curve in the direction sought with a large enough effect; inconclusive means small, poorly fitted or top-dose-only effect, or another doubt; inactive means no such curve, though single readings can be large; an effect the other way counts as inactive or inconclusive; further: on the % scale 0 is the no-effect control and ±100 the full control effect
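Purified human 12hLO (150 nM final) in 25 mM Hepes, 0.01% Triton X-100, pH 7.0 was preincubated 15 min at room temperature with compound. Then 40 uM arachidonic acid was added, 30 min. Hydroperoxide was read by Fe-XO absorbance ratio 573/405 nm.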
Active calls of the source: *; i = inactive; ? = inconclusive; nt = no result shown; ! = repeats disagree; [ ] = remark or other dose. Unless noted, the call rests on the fitted dose curve. Potency means the concentration at half of the fitted maximal effect.

SMILES | ClpP mod | TDP1 block | Rango-impB inh | PTAP TSG101 blk | Rango dissoc inh | ALOX12 inh
O=C(NCc1ccco1)c1ccc(Cn2c(SCc3ccccc3F)nc3cccnc32)cc1 | 4% | 6% | nt | nt | nt | -3%
CCCN1C(=O)CCc2cc(NS(=O)(=O)c3cn(C)c(C)n3)ccc21 | nt | nt | nt | nt | nt | 25%
COc1cccc(NC(=O)[C@H](C)n2c(=O)[nH]c3ccccc3c2=O)c1 | nt | nt | nt | nt | nt | -14%
CCc1nc(SCC(=O)O)c(C#N)cc1C | -4% | 6% | 0% | 1% | 9% | -5%[57.4 µM]
Cc1cc(C(F)(F)F)n2nc(C(=O)O)c(Cl)c2n1 | -2% | -2% | 2% | -7% | 2% | 45µM*
CCn1c(C)cc(C(=O)CSc2nnc(CN(c3ccccc3)S(C)(=O)=O)n2C)c1C | nt | nt | nt | nt | nt | 21%
CC(C)N(CCCNC(=O)Nc1ccc(C(C)(C)C)cc1)C[C@H]1O[C@@H](n2cc(Br)c3c(N)ncnc32)[C@H](O)[C@H]1O | nt | nt | nt | nt | nt | -15%[57.4 µM]
CN(Cc1ccco1)c1ccnc(-c2ccoc2)n1 | nt | 3.5µM* | nt | nt | nt | ?
Cc1ccc(-n2c(=O)[nH]c3c(C(N)=O)nc(C(C)C)nc32)cc1 | nt | nt | -2% | -5% | -5% | 0%
COc1cc2c(cc1OC)CN(C(=S)Nc1cccc(Cl)c1C)CC2 | 32µM* | 0% | 1% | -1% | 1% | 0%
Nc1cccc(OCC2CCCO2)c1 (stereo not drawn) | nt | nt | nt | nt | nt | 7.1µM*
CC(C)(C)c1ccc(C(=O)Nc2cc(F)ccc2F)cc1 | nt | nt | nt | nt | nt | -22%
Cc1cc(NS(=O)(=O)c2ccc(NC(=S)NC(=O)c3ccc(Cl)cc3Cl)cc2)no1 | 2% | 3% | 1% | -1% | 3% | 32µM*
COc1ccc(/C=C2\C(=O)NC(=S)N2C(=O)c2ccc(F)cc2)cc1 | -1% | 20µM* | ? | 35% | ? | ?
Cn1cncc1C#Cc1c(C=O)n(C)c2ccccc12 | -8% | 56µM* | ? | 0% | ? | -13%
Cc1ccc(CNc2nc3ccccc3n2C)o1 | -7% | 5% | -2% | 0% | -1% | 80%
CCNC(=O)[C@@H]1C[C@@H](NC(=O)CO)CN1C(=O)CCc1ccc(O)cc1 | nt | nt | nt | nt | nt | -9%
C=CCNC(=O)/C(C#N)=C/c1ccc(SC)cc1 | 25µM* | 7% | 3% | -6% | 4% | -4%
COc1cc2c(Cc3c4c5c(cc(OC)c(OC)c5c5c(OC)c(OC)ccc35)CCN4C)c3c4c(cc(OC)c(OC)c4c2cc1OC)CCN3C | nt | 21%[56.1 µM] | nt | nt | nt | nt
CCCC1c2nccn2CCCN1C(=O)c1cccc(OC)c1OC (stereo not drawn) | nt | nt | nt | nt | nt | 10%
COc1cc(/C=C2\SC(N3CCC(C)CC3)=NC2=O)ccc1O | 14µM* | nt | ? | 2% | ? | ?
COc1ccc(/C=C(/C#N)C(=O)Nc2ccccc2C(=O)O)cc1O | nt | nt | nt | nt | nt | -69%
Cc1ccc(S(=O)(=O)c2cn(C)c3cc(N4CCCCC4)c(F)cc3c2=O)cc1 | ? | 4% | nt | nt | nt | 4%
C=CCNC(=O)c1ccc2nc(-c3ccccc3)c(-c3ccccc3)nc2c1 | 20µM* | 2% | 2% | -5% | 1% | 0%
O=C(CN(c1ccc(Br)cc1)S(=O)(=O)c1ccc(Cl)c([N+](=O)[O-])c1)NCCc1ccccc1 | 25µM* | 5% | 0% | 1% | -12% | -1%
SMILES | ClpP mod | TDP1 block | Rango-impB inh | PTAP TSG101 blk | Rango dissoc inh | ALOX12 inh
CN1CCN(C(=O)Cn2ccc3ccccc32)CC1 | nt | nt | nt | nt | nt | 12%
CC1(C)CC(=O)C2=C(C1)c1c(ccc3ccccc13)NC2c1cc([N+](=O)[O-])cc([N+](=O)[O-])c1O (stereo not drawn) | nt | 5% | -2% | -9% | 14% | 40µM*
O=C1NC(=S)S/C1=C\c1cc(Cl)cc(Cl)c1O | -3% | nt | ? | -5% | ? | 45µM*
CCCCOc1ncnc2c1[nH]c1ccc(F)cc12 | 16µM* | 0% | 2% | 0% | -10% | 25%
Cc1ccccc1C(CNC(=O)c1cc(-c2ccc(F)cc2)n[nH]1)N(C)C (stereo not drawn) | nt | nt | nt | nt | nt | 142%
CCOc1ccccc1Nc1nc2ccccc2nc1NS(=O)(=O)c1ccc(C)cc1 | nt | nt | nt | nt | nt | 19%
CCOC(=O)C1=C(C)N(C)C(=S)NC1c1c(OCC)ccc2ccccc12 (stereo not drawn) | 1% | 1% | 4% | -2% | 0% | i
COc1ccc(-c2csc(NC(=O)c3ccccc3NS(=O)(=O)c3ccc(C)cc3)n2)cc1 | ? | 2% | 0% | -6% | 0% | ?
COc1ccc(Nc2ncc(C(=O)Nc3cc(Cl)c(OC)cc3OC)c3ccccc23)cc1 | ? | 0% | nt | nt | nt | -22%
S=C(NCc1ccccc1)NCc1ccco1 | -4% | 5%[56.1 µM] | 0% | -5% | -11% | 0%
COc1ccc(OC)c(NC(=O)c2cnc(Nc3ccccc3OC)c3ccccc23)c1 | 35µM* | 0% | ? | 0% | ? | 7%
O=S(=O)(c1cc(F)ccc1F)N1CCN(Cc2cccc3cccnc23)CC1 | nt | nt | nt | nt | nt | 16µM*
COCc1nncn1C1CCN(C(=O)c2ccc(C)c(C)c2)CC1 | nt | nt | nt | nt | nt | 20%
O=C(NCCC12CC3CC(CC(C3)C1)C2)c1cccs1 | nt | nt | nt | nt | nt | 6%
O=C(Cn1cc(C(=S)N2CCOCC2)c2ccccc21)N1CCOCC1 | -2% | 5% | 1% | 1% | -5% | ?
CC(C)NC(=S)N/N=C1\CCCCC1C1CCCCC1 (stereo not drawn) | -2% | 12% | -5% | 1% | 18% | 22µM*
COc1cc(/C=C2\Oc3cc(O)ccc3C2=O)ccc1O | -2% | nt | ? | ? | ? | ?
C/C(CCc1ccccc1)=N\NC(=S)NCCc1ccccc1 | nt | 5% | 5% | -7% | 11% | 40µM*
COc1ccc(Nc2nc(C)c(NC(=O)c3cccc(C)c3)c(Nc3ccc(OC)cc3)n2)cc1 | nt | nt | nt | nt | nt | 35µM*
CCOc1ccc(C(=O)N/N=C/c2ccc(-c3ccc(S(=O)(=O)Nc4ncccn4)cc3)o2)cc1 | 28µM* | -9% | ? | -4% | -12% | 6%
CC(OC(=O)c1ccccc1NS(=O)(=O)c1ccc(F)cc1)C(=O)N1CCCc2ccccc21 (stereo not drawn) | nt | nt | nt | nt | nt | -25%
Cc1ccc(/C(O)=C2\C(=O)C(=O)N(CC(C)O)C2c2cccc(F)c2)cc1 (stereo not drawn) | 1% | -2% | -2% | -2% | -16% | 18µM*

Assay outcomes from PubChem.
